Screening data deposited in PubChem BioAssay by National Center for Advancing Translational Sciences (NCATS).
IL-1B inflam inh: inhibitors of inflammasome signaling (IL-1 beta secretion); THP-1 LPS/ATP IL-1B secretion, AlphaLISA, 16 h; stronger effect = lower value; hit rate 4.7% among 360,000; activity change, % at 57.5 µM; in the data active = activity change below about -50%; inconclusive = mostly about -30% to -49%
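Secreted IL-1B measured by AlphaLISA bead assay after 16 h compound exposure of THP-1 cells; compounds (final up to 57.5 uM) added 1 h before LPS (250 ng/mL) and ATP (1.25 mM) stimulation; lower signal means less secretion.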
RORg inh: blocks mouse ROR gamma transcriptional activity | P51450 | Drosophila S2 Gal4-RORgamma UAS-luciferase reporter, 20 h | Potency, µM (titrated, usually from 53.6 µM), inactives show top-dose activity change, negative = inhibition, actives largely listed as inhibitors | hit rate 5.4% among 310,000; also: potency is read from the fitted curve at half-maximal effect; nearly all actives have a fitted effect of over 60% in size
Target sequence (P51450 whole entry, looked up, the tested form may be a part): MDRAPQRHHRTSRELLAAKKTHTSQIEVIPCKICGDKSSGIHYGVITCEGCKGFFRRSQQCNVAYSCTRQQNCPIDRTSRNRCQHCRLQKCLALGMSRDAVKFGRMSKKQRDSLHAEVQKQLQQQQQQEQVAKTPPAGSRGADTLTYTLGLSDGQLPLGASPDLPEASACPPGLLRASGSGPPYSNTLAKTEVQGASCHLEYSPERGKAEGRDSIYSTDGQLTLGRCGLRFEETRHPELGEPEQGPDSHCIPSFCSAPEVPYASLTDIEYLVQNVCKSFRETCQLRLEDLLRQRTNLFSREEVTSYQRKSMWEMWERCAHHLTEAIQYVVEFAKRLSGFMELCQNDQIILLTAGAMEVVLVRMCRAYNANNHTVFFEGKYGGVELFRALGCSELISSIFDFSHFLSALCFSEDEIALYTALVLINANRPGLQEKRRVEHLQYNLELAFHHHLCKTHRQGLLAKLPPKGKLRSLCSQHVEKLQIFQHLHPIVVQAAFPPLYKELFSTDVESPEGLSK
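Compounds are pin-transferred onto Drosophila Schneider cells expressing a copper-inducible Gal4–ROR gamma transactivation domain fusion. After 1 hr, copper sulfate is added to 700 uM final; luciferase is read 20 hr later.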
ELG1 DNA repair: inhibitors of ELG1-dependent DNA repair in HEK293T cells | HEK293T ELG1-luciferase reporter, luminescence, 16 h; DNA damage induced by 5-fluorouridine | Potency, µM (highest dose often 46.1 µM), without a hit: at the highest dose activity change, negative = inhibition, most hits filed as inhibitors | hit rate 2.3% among 330,000 | AID 504467; also: potency is read from the fitted curve at half-maximal effect; nearly all actives have a fitted effect of over 55% in size
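In this reporter screen, reduction of luminescence relative to DMSO vehicle indicated activity. Compounds and 5-fluorouridine were added together to 2,000 cells per well, incubated for 16 hr at 37 °C, then developed with ONE-Glo.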
DT40 TDP1 CPT: DT40-hTDP1 cell growth loss with CPT; Potency, µM (titrated, usually from 46.2 µM), for inactives: top-dose activity change, negative = growth inhibition, most hits filed as inhibitors; hit rate 12% among 420,000; chicken DT40 Tdp1-/-;hTDP1 cells + 20 nM CPT, ATP luminescence, 48 h; also: potency is read from the fitted curve at half-maximal effect; nearly all actives have a fitted effect of over 55% in size
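Chicken DT40 Tdp1-/- cells complemented with human TDP1, 400 cells/well, exposed to compounds plus 20 nM camptothecin for at least 48 h at 37 C; viability read as ATP content by CellTiter-Glo luminescence.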
Gal4-VP16 FLuc: counter-screen for ROR gamma inhibitors: Gal4-VP16 reporter; Drosophila S2 Gal4-VP16 UAS-luciferase, luminescence, 20 h; Potency, µM (highest dose often 53.6 µM), for inactives: top-dose activity, negative = inhibition, most hits filed as inhibitors; hit rate 3.5% among 310,000;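 also: Gal4-VP16 expression switched on by copper sulfate through the metallothionein promoter; potency is read from the fitted curve at half-maximal effect; nearly all actives have a fitted effect of over 50% in size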
TDP1 cell noCPT: qHTS for Inhibitors of human tyrosyl-DNA phosphodiesterase 1 (TDP1): qHTS in cells in absence of CPT; DT40 Tdp1-/- hTDP1 cells, no CPT, ATP luminescence, 48 h; Potency, µM (titrated, usually from 46.2 µM), without a hit: at the top dose activity change, negative = growth inhibition, usual class: inhibitors; hit rate 15% among 420,000; AID 686978, 2013; also: potency is read from the fitted curve at half-maximal effect; nearly all actives have a fitted effect of over 55% in size
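Growth of hTDP1-complemented DT40 Tdp1-knockout cells is measured by ATP luminescence after at least 48 hr compound exposure at 37 °C, with DMSO substituting for the 20 nM CPT used in the parallel screen.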
* hit, by the source's call; ? = inconclusive; nt = no result given; ! = repeats disagree; [ ] = remark or other dose. A selection: hits, their analogues and other compounds. The true share with any hit is near 21%. Unless noted, calls follow the shape of the dose curve; as a rule, active = well fitted curve in the direction sought with a large enough effect; inconclusive = small, poorly fitted or top-dose-only effect, or another doubt; inactive = no such curve, though single readings can be large; an effect the other way counts as inactive or inconclusive. % is scaled to controls: 0 for no effect and ±100 for the full control effect.

SMILES	IL-1B inflam inh	RORg inh	ELG1 DNA repair	DT40 TDP1 CPT	Gal4-VP16 FLuc	TDP1 cell noCPT
Cc1ccc(-c2noc(CCC(=O)Nc3cccc(C#N)c3)n2)cc1	-4.7	?	-27.0%	?	?	18.4µM*
CCOC(=O)Cn1c(=O)oc2cc(S(=O)(=O)N3CCc4ccccc43)ccc21	5.7	26.7%	-0.8%	-24.9%	-2.2%	?
CCOc1ccccc1Nc1nnc(SCC(=O)Nc2cccc(S(=O)(=O)NC3=NCCCCC3)c2)s1	-13.8	0.1%	18.4µM*	23.1µM*	-6.6%	18.4µM*
COc1cccc(N2CC(NC(=O)c3cccs3)CC2=O)c1 (stereo not drawn)	nt	nt	nt	3.1%	nt	-7.6%
O=C(Nc1nnc(C2CC2)s1)c1cc(S(=O)(=O)N2CCCCC2)ccc1N1CCOCC1	?	-15.7%	-9.9%	-20.0%	-5.2%	-20.1%
CC1(C(=O)NS(=O)(=O)c2cccc(OC(F)F)c2)CCN1C(=O)Cc1ccsc1 (stereo not drawn)	25.0	nt	nt	-18.2%	nt	-9.9%
CC(C)(C)c1ccc(-c2noc(CCC(=O)N3CCOCC3)n2)cc1	22.5	?	?	?	?	18.4µM*
CC(=O)N1CCN(C(=O)CCCNC(=O)c2ccc(Cl)cc2)CC1	5.7	nt	nt	18.4%	nt	0.6%
COc1cc(OC)c(C(=O)/C=C/c2ccc(OCc3ccccc3)c(OC)c2)c(OC)c1	-90.4*	?	?	23.1µM*	-0.4%	23.1µM*
O=C(Nc1ccc(Cl)cc1)Nc1nnc(CSc2ccc(Cl)cc2)s1	-58.4*	2.2%	3.5%	4.61µM*	8.1%	2.59µM*
CSc1ccc(CN(C)C(=O)COc2ccc(C(=O)c3ccccc3)cc2)cc1	22.6	20.4%	-9.1%	?	-5.5%	14.6µM*
CCCC(O)(c1ccc(OC)cc1)C(CN1CCOCC1)c1ccc(Cl)cc1 (stereo not drawn)	-15.7	7.7%	-4.6%	?	-5.9%	?
Cc1nnc(SC(C)C(=O)Nc2ncc(Cl)cc2Cl)n1Cc1ccccc1 (stereo not drawn)	-3.3	?	-3.3%	-4.4%	28.2µM*	-5.8%
Cc1nc(SCC(=O)N2CCN(C(=O)c3cccs3)CC2)c2c(C)c(C)sc2n1	-3.6	nt	?	25.9µM*	nt	16.4µM*
C=CCn1c(N)c(C(=O)Nc2ccc(C)c(C)c2)c2nc3ccccc3nc21	4.8	4.5%	-5.9%	-18.0%	-26.8%	?
Cc1sc2ncnc(SC(C)C(=O)N3c4ccccc4Sc4ccccc43)c2c1C (stereo not drawn)	-22.8	-15.3%	-20.6%	20.6µM*	4.4%	23.1µM*
CCCCCNC(=O)C(c1ccncc1)n1c(=O)c(-c2ccccc2)nc2ccccc21 (stereo not drawn)	-12.2	nt	nt	?	nt	?
Nc1c(C(=O)NCC2CCCO2)c2nc3ccccc3nc2n1-c1ccccc1 (stereo not drawn)	0.0	36.2%	?	16.4µM*	-1.3%	16.4µM*
CCOC(=O)[C@]12CCCC=C1N(Cc1ccc3c(c1)OCO3)C(=O)[C@H](CC(=O)NCC13CC4CC(CC(C4)C1)C3)C2	-8.6	nt	nt	?	nt	23.1µM*
COc1ccc(/C=N/N(Cc2ccccc2)c2ccccc2)cc1O	-86.2*	9.5%	-19.9%	?	-3.0%	?
N#C/C(=C/c1ccc(O)cc1)C(=O)NCc1ccc(Cl)cc1	-65.3*	-11.9%	5.2%	9.7%	6.8%	-19.7%
C[N+]1(CC(=O)c2ccc(O)c(O)c2)CCOCC1	nt	nt	nt	?	nt	-16.6%
Cc1cc(C(=O)COC(=O)c2ccc([N+](=O)[O-])o2)c(C)n1CC1CCCO1 (stereo not drawn)	-13.9	20µM*	13.9%	23.1µM*	0.7%	?
C=CC[C@@H](CC(=O)N[C@H](CO)Cc1ccccc1)C(=O)N[C@@H](COC(=O)[C@H](CC=C)CC(=O)OC(C)(C)C)Cc1ccccc1	-17.4	nt	?	20.6µM*	nt	23.1µM*
CC(=O)Nc1ccc(S(=O)(=O)c2ccnc3cc(Cl)ccc23)cc1	-102.6*	nt	nt	11.6µM*	nt	9.2µM*
SMILES	IL-1B inflam inh	RORg inh	ELG1 DNA repair	DT40 TDP1 CPT	Gal4-VP16 FLuc	TDP1 cell noCPT
CCOc1ccc2nc(N/C(N)=N/S(=O)(=O)c3ccc(C)cc3)nc(C)c2c1	-20.6	nt	nt	?	nt	?
CC(=O)Nc1cc(-c2cccc(NS(C)(=O)=O)c2)cn2c(-c3ccc(F)c(Cl)c3)cnc12	nt	nt	nt	?	nt	23.1µM*
COCC(=O)N1CCC(c2nc3ccccc3[nH]2)CC1	3.8	nt	nt	-7.0%	nt	-11.5%
Cc1ccc(OCC(=O)NCC2(N(C)C)CCCCC2)cc1C	nt	nt	nt	-5.0%	nt	-5.5%
COc1cc(/C=C2/CCc3ccccc3C2=O)cc(OC)c1OC	-99.0*	-6.5%	?	?	-5.4%	14.6µM*
O=C1CS(=O)(=O)C2(C(=O)N(Cc3ccccc3)c3ccccc32)N1c1ccccc1 (stereo not drawn)	nt	nt	nt	-10.1%	nt	-10.8%
COCCNC(=S)N/N=C/c1ccc(OCc2ccc(C(=O)OC)cc2)c(OC)c1	-8.5	2.24µM*	13.1%	?	7.08µM*	23.1µM*
CCOC(=O)C1=C(COC(=O)CCc2ccc(CC)cc2)NC(=O)NC1C (stereo not drawn)	14.9	nt	17.3%	-7.1%	nt	-6.9%
COc1cc(OC)cc(C(=O)NC(C(=O)Nc2ccc3c(c2)CCC3)C(C)C)c1 (stereo not drawn)	-14.7	nt	7.3µM*	?	nt	?
CCc1ccccc1N(CC(=O)NC1CCCC1)C(=O)CNC(=O)c1cccs1	4.7	15.8%	-3.9%	-5.6%	2.7%	-13.1%
Cc1ccc(/C=C/c2onc(C)c2S(=O)(=O)N2CCC(C(=O)N3CCN(C)CC3)CC2)cc1	nt	?	-15.5%	?	-29.8%	23.1µM*
CCCNC(=O)Cn1c(=O)/c(=C\c2ccc(-c3cccc([N+](=O)[O-])c3)o2)s/c1=C\C(=O)C(C)(C)C	9.1	38.0%	?	23.1µM*	-7.2%	23.1µM*
CC(C)(C)c1ccc(C(=O)Nc2ccc(CC(=O)O)cc2)o1	2.9	0.794µM*	0.2%	-8.9%	0.794µM*	-2.1%
N#CCCn1cc(C(=O)O)c(-c2ccc3ccccc3c2)n1	0.8	5.4%	10.7%	7.8%	-9.4%	1.0%
CC(C(=O)Nc1ccccc1F)N1CCN(C)CC1 (stereo not drawn)	nt	-6.9%	1.7%	nt	0.0%	nt
Cn1c(=O)c2c(nc(CN3CCN(c4ccccc4F)CC3)n2Cc2ccccc2F)n(C)c1=O	nt	nt	nt	6.51µM*	nt	5.17µM*
O=Cc1ccccc1-c1cn(CCCOCc2ccccc2)nn1	11.7	20.3%	13.0%	?	0.3%	?
CCOc1ccc(-c2cc(C(=O)Nc3ccc4c(c3)OCCO4)c3ccccc3n2)cc1	4.9	15.0%	-19.2%	?	4.3%	10.3µM*
CCc1nn(CC(=O)NCc2cccc(OC)c2OC)c(=O)c2cc3occc3n12	nt	nt	nt	-14.8%	nt	-20.3%
c1ccc(CCn2nnnc2C(c2cccs2)N2CCN(Cc3ccc4c(c3)OCO4)CC2)cc1 (stereo not drawn)	?	-10.1%	?	?	?	23.1µM*
COc1ccc(C(NC(=O)C2CCN(CCc3ccccc3)CC2)c2ccccn2)cc1 (stereo not drawn)	-0.1	nt	nt	-4.4%	nt	-5.6%
c1ccc(-c2csc(Nc3ccccn3)n2)cc1	-55.1*	?	?	-17.4%	?	?
O=C(c1ccccn1)N1CCN(S(=O)(=O)c2ccc3ccccc3c2)CC1	24.3	?	-26.2%	-2.5%	1.8%[10 µM]	-26.9%
